# Results reported in ChEMBL document CHEMBL4513216, “Probing the Open Global Health Chemical Diversity Library for Multistage-Active Starting Points for Next-Generation Antimalarials” (ACS Infect Dis, 2020).
# Hit rate of the full screen: of about 68,000 compounds, about 2,700 (4%) showed an effect of 50% or more. The full list was thinned out, with strong results kept by preference.
# Tested on: Plasmodium berghei
# Test: Screen against P. berghei liver stage (PbLuc), transformed with Luciferase, at 2uM
# Format: functional, HepG2
# Conditions: tested at 2 uM
row,SMILES,INHIBITION
1,CCN(CC)C(=O)N1CCN(Cc2cnc(C)nc2)[C@H]2CS(=O)(=O)C[C@H]21,29.51%
2,O=C(NC[C@H]1OC[C@@H]2CN(Cc3ccco3)CC[C@@H]21)c1cscn1,66.46%
3,O=C(NCCCn1nc2ccccn2c1=O)NC(C1CC1)C1CC1,-35.46%
4,CC(C)c1nc(CNc2ccc(CCO)cc2)cs1,2.76%
5,CC(C)N1[C@H](Cn2cncn2)C[C@@H]2CN(Cc3cccs3)CC[C@@H]21,13.25%
6,CCOC(=O)CCNC(=O)c1cc(Cl)cc2cccnc12,-14.21%
7,Cc1cc(CN2CCN(C(=O)NCc3ccc(C)s3)CC2)on1,6.63%
8,O=C(CC1COCCN1)N1CCC2(CCc3ccccc32)CC1 (centres undefined),50.32%
9,O=C(NCC1CC1)C1CN(Cc2ccncc2)Cc2ccnn2C1 (centres undefined),7.55%
10,NC(=O)C(Cc1ccccc1)NS(=O)(=O)Cc1ccccc1F (centres undefined),53.13%
11,Cc1ccn2ncc(C(=O)N3CCCC(n4ccnc4C)C3)c2n1 (centres undefined),56.02%
12,CCC(C)NC(=O)NCCCn1nc2ccccn2c1=O (centres undefined),55.7%
13,CN1CC2(CCCN(Cc3nnc(-c4cccc(F)c4)o3)C2)OC1=O (centres undefined),54.49%
14,O=C1CO[C@@H]2CN(Cc3ccncc3)C[C@H]2N1Cc1ccncc1,31.76%
15,O=C(NCc1cccnc1)c1nc2c(s1)CCCN2C(=O)C1CC1,26.76%
16,O=C(c1ccc2c(c1)OCO2)N1CCCC(Nc2ccc(F)cc2)C1 (centres undefined),47.67%
17,CCC1CN(C)c2ccccc2CN1C(=O)c1c[nH]c(=O)cc1C (centres undefined),42.8%
18,CS(=O)(=O)NCCCNC(=O)c1cccc(-n2cccc2)c1,30.31%
19,Cc1nn(C)cc1C(=O)N1CCCn2nc(CN3CC[C@H](F)C3)cc2C1,-11.76%
20,COc1cccc(-n2nnc(C(=O)N3CCOC(C)C3)c2C)c1 (centres undefined),32.64%
21,COCCn1cc(NC(=O)NCC(c2cccc(F)c2)N(C)C)cn1 (centres undefined),45.57%
22,Cc1ccc(N2C[C@H](C(=O)NCC3CC3)[C@@H]3CCO[C@@H]3C2)nn1,-2.72%
23,O=C1CCC[C@]2(CN(S(=O)(=O)N3CCCCC3)C[C@H]2c2cccnc2)N1,-0.64%
24,CCN1CCC(CNCc2c[nH]nc2C(C)(C)C)C1 (centres undefined),37.68%
25,CCc1nc(CN2CCCC2c2c(C)nn(C)c2OC)no1 (centres undefined),23.94%
26,CC(Cn1cccn1)NC(=O)NCCc1cccs1 (centres undefined),-26.87%
27,COCc1ccccc1NC(=O)NC(C)c1ccc(C)o1 (centres undefined),53.19%

row,SMILES,INHIBITION
1,Cc1ccc(S(=O)(=O)N2CCC(Oc3ccccn3)CC2)c(C)c1,56.24%
2,O=C(NCc1ccccn1)[C@@H]1CCO[C@@H]2CCN(Cc3ccoc3)C[C@H]21,11.08%
3,Cc1nn(C)c(Cl)c1C1CCCN1C(=O)c1csnn1 (centres undefined),75.98%
4,O=C(CCNc1ncccn1)NCc1cccc(OC(F)F)c1,52.3%
5,Cc1noc([C@H]2C[C@H]3OCC[C@H]3N(Cc3ccncc3)C2)n1,29.81%
6,NC(=O)C1(CCCc2ccncc2)CCCN1 (centres undefined),46.98%
7,Cc1cnc(C(C)(C)NC(=O)NCc2ccc(C#N)cc2F)s1,16.79%
8,CC(C)NC(=O)CC(C)NCc1ccc(F)cc1Cl (centres undefined),40.64%
9,Cc1nc(COCc2cnc3n2CCN(CC2CCC2)C3C)cs1 (centres undefined),25.35%
10,CN(Cc1ccc(F)cc1)CC1(O)CCN(C(=O)c2cccn2C)C1 (centres undefined),-12.09%
11,CCN1CCN(S(=O)(=O)N2CCc3ccccc3C2)[C@H]2CS(=O)(=O)C[C@H]21,25.37%
12,CCc1ccc(C(C)NC(=O)N2CCC(n3cncn3)CC2)cc1 (centres undefined),38.06%
13,O=C(Cn1cnnn1)NCC1(O)CCCc2ccccc21 (centres undefined),-4.62%
14,Cc1cc(=O)n2ncnc2n1CC(O)COCc1ccccc1Cl (centres undefined),19.59%
15,O=C(O)[C@]12CCCN(Cc3ccsc3)C[C@H]1CN(c1ncccn1)C2,53.55%
16,COC[C@]1(O)CCN(Cc2cnc(N(C)C)nc2)CC1(C)C,10.24%
17,CN1CCC2(COCCN(Cc3cccc(C#N)c3)C2)C1 (centres undefined),16.03%
18,COCCN(C)CC(=O)N1C[C@@H](NC(C)=O)[C@H](c2ccc(OC)cc2)C1,53.13%
19,CN(Cc1cccnc1)CC1CNCc2nccn2C1 (centres undefined),37.65%
20,CS(=O)(=O)NCCC(=O)NC1(c2ccc(F)cc2)CCCC1,5.17%
21,CC(C)CN1CCN(C(=O)CCn2cccn2)CC1,0.74%
22,O=C(O)CC1COCCN1CCCc1ccccc1 (centres undefined),3.35%
23,O=C(c1cc(=O)n(-c2ccccc2)[nH]1)N1CCOCC(O)C1 (centres undefined),4.12%
24,CC(C)c1n[nH]c(C(=O)Nc2ccccn2)c1Br,78.42%
25,OCCOCCNCC1(c2ccc(F)cc2)CCOC1 (centres undefined),-18.52%
26,O=C(c1cccn1Cc1cccs1)N1CCC(C(=O)N2CCCC2)CC1,17.42%
27,OCC(CO)Nc1ccc2c(Cl)ccc(Cl)c2n1,34.55%
